These results are taken from the supplement of paper PMC12632987.

In all, about 4,500 sequences were measured (“median log2 fold change of GCK-ALFA target abundance (FLAG IP / Myc IP barcode read proportion)”: median about 0.078, lowest 2% from about -0.6 on). Shown is part of a subset that was picked to be rich in the lowest values.

The labels stand for the following.
B1: GBRAP_122_2955 (protein)
chain: SKEEEVERLVEETVEAAKKGDFAATILEALKEAAERFDAESLIRLAERLAERARELGKEAEAALAFATAAQWLLEERPELAEAADRLLELADELLDLLEE
B2: GBRAP_166_4966 (protein)
chain: MEEEIKEEFKKYLEELKEKMKKANEEEKLELLAEAAEKLREAKEAGVSRETLRELIRYLIELAKEVGLTDSQVYGALSILADLDEEEIDILEEEIAEVRA
B3: GBRAP_166_4889 (protein)
chain: STEEAIREIERLAEEAIANIAALTPEELLAVFIEMVEIVERAGATPELRAALAEAAARIVAAAVAAGRDWDEVESLALAAVGDDEELLDAVEATLAALRA
B4: GBRAP_74_6553 (protein)
chain: SAALKKEIDAAAKAGDADKLIKLARKAVKEGDIDVAVHALGQLAKLAVKKAKAGDYDELDKLIDAIVEILEKVPDEALTDETWKAIAAAIKAAIEAEKAR
B5: GBRAP_160_4776 (protein)
chain: SEKEEKLKKKIKEAKEEILESIDTLSPEETLTVAIGETGDIIMEAEELEFDNEELLDSIDEIMDELIEELEKNKNASPEEKKKIVEEKFEKLLKELEKLT
B6: GBRAP_160_4428 (protein)
chain: SEKLKKAKEKIEEIIEETVEMMKGQSAEERQVLVRVARGEIILELEELGLLTDEVDEVIDEEFDEIVEYIAENPDISDEELRELLEEAREKILKELEKVS
B7: GBRAP_14_3860 (protein)
chain: VEALVKAVERTAESTKELIAEIAPEHAEEIKAKVEELAKEIIEKIKKENLNIEEVEELVDEAAEKLGAYMREKGYLSDTEIAAFKAHLLSEFLLELEEIE
B8: GBRAP_160_4725 (protein)
chain: EEEIKEFVEEFREEFLETLELTKDESKENAKALFRGTAGEILQDAFENPFLTDEQEDVVAEILDELVEELEKNFDASLEEKKEIVEEKMEELLEKLLELS
B9: GBRAP_128_3486 (protein)
chain: STEEVVAKTKELMEKIKNSSLEEVEEIARELVELLGQADPESREAATEVILEKLKELSAEKLEILADVLRERQPELDPFGAEQAAEIQVEALNEAEEKEE
B10: GBRAP_52_6312 (protein)
chain: MHERMRELAEELLELMLAGDREGARALAREIVATLSEEELLLLAEELAELAEELDEEELEKAAELLFILEDEMEAAGVDERVIAEMLGIIITAIYKAEQK
B11: GBRAP_52_6313 (protein)
chain: MREEMRAQAEELLALMLAGDRDGARALAEELVATLSEEELLLLAEELAKLSETLNAEELDKAMELLEILEDVMEEAGVDERVIAEIRGIVITAIYKAEQK
B12: GBRAP_96_7095 (protein)
chain: MLEEAKKLVKELIKALDTDPEKAEELAKKLLEFPVEVVTEALVEVVKKPEDAAKIAKLLLKLGDEKAEEVLLEAAEKAPGDISKAIIDAMEAYEKEQEAA
B13: GBRAP_128_3565 (protein)
chain: STAELVAEARALLAAIKAADAEEARALAERLADLIAAASPEARAAIVETILARLPELTAEQLDILADVFAARRATADPAVAEALAEIQVEALNVREEKEE
B14: GBRAP_14_3799 (protein)
chain: MEEREKAIEEITEETLEILEEILADAPEEVRERVLELVEEARERIIKEKLSPDEIAELEDELLEEVAKILADAPPEVRAQVLAAISVGMGEIILEVEELE
B15: GBRAP_160_4163 (protein)
chain: MEEAEELIKEVEEETKEAIELIEGESIEQRKVIIAGHFGVIIMTLFESDVVSDEVVDFAVELRDELVKWIDENPDASLEEIKKKIKEAEKKIKEKIKKDA
B16: GBRAP_35_5613 (protein)
chain: EDVQLAVDSFVDMAEAIIELIPEIDDETLAALAQSLIKFAKSLLKEEKNNKEALEKIKEAMEKLLEALKKYRSDNPLIQKVAKEVQEVIKEAEKAIKEVK
B17: GBRAP_52_5915 (protein)
chain: MSAELEAKLDEMLAAVKAGKLEEARAIAREIVESLDDEELRELVELFAERVRAAPLEDLPAWWRLAEILAEELEEAGKDEVLADDLLNRTAAAIYEKLQA
B18: GBRAP_160_4375 (protein)
chain: SEELKELIKEIEELKKEFEELAKDLSPEEVKILAKGVLSEIAALVFENEAVSEETKDKIMEIIDKALEELDKLKDASPEEIVAVTTEAVNEIIELIKKEI
B19: GBRAP_14_3854 (protein)
chain: MEKLIAAVKKTAEAAIEFAKELLPEHAEEVGKKIKELAEKIIEKIKKENLNKEEVAELIRKMAEELGKFIKEKGYASDEEIAAFKAFIENEALLELEKVE
B20: GBRAP_52_5907 (protein)
chain: MKEELEKILNEIIEAVKAGKLEEARKIARELAEKYDDETLEEFIELFAEMVLEAPEEDLPYYWKAAEILAEEFEREGKDEVLADLLLSRTAAAIYEKLQR
B21: GBRAP_26_5463 (protein)
chain: MDEAFRAALDAVDAAAATLPNPNAAAAVTAEAATVLEELEEAIEAGEDIAAAVAAARDELLAAARAIGEEEGLPAATIAAMEATLTAIFDALEAALKAAA
B22: GBRAP_26_5467 (protein)
chain: MDAAFAAARDRIDAIAAKLPDPRAAAALRALADTELLELEERIEAGEDIDAAVDAARDAFLAEAREILEDAGLPEELIAKTLAEFEAVFDDLRAALKAAQ
B23: GBRAP_52_6357 (protein)
chain: KLEEALALLERALEAMLAGREDEARAILREIVETYDDETILAAFERLAEKILGKSVEEAEAFLDLALLLADVMDELGRDEAVGDEIEAIAAKAYMTVLEK
B24: GBRAP_160_3973 (protein)
chain: SEEVEELKKEIKELFDEAKKLIEGESYEERLTIIKVMVGDILLLADENPLISDEVEDKIDEIGDELIETIEKNPDLTDEEIKKLIDEAEEKILKTIDEAF
B25: GBRAP_43_5767 (protein)
chain: SKELVEGAFETAILLLEDPSISEETKVKAIIAAMELAADEGYVDKELLEKVVELAGKTLSKESLEKILKAAKKLAKEYPESKEAFEEAAKKLEEAIAKKE
B26: GBRAP_64_6486 (protein)
chain: EEEIKKLHEETLKQAKKLVELLKDSSEELQKQAKEVLELIEKSKEASLEEAAKLLAEAAKLLNELLKSPELTEEQKDQVAETLDLVSELLWLVVEKELEK
B27: GBRAP_52_5904 (protein)
chain: MREELRAQVEEMLALVRAGDLEGARALAREIAETLNDEELRLLIEEVAALVREAPLEELPAWWRLAEIMAEAFEEAGKDEVLADDLLAATAAAIHERLQR
B28: GBRAP_184_5166 (protein)
chain: MIKEFEIKIENVEEAKEKIEEIKKEVEGLKAELYVIVETKELTVEIAKAILEGLKEMKEKGYVTSITVEFTGKIDEETLDVAVKLADEAGVKLVIAIDEE
B29: GBRAP_139_3707 (protein)
chain: SALEELIAEARRLTREMREDPEAALEALVELLLSVSEEELEVLVEAIAEELSRLPLDEAEELADRLLELVEERFKDEDKIDIVEAVLNGALARKAAEEEA

GABARAP, O95166, sequence (O95166 whole entry, the tested form may be a part): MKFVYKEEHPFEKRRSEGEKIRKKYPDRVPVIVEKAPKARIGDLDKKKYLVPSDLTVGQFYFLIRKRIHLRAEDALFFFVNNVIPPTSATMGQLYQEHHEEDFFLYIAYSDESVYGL

The target in the assay is GABARAP, O95166. The experiment in a line: median log2 fold change of GCK-ALFA target abundance (FLAG IP / Myc IP barcode read proportion) (log2 ratio); each designed protein is fused to an ALFA-tag nanobody in HEK293 cells to bring the named protein to FLAG-tagged glucokinase (GCK); Myc marks an untargeted standard; higher = target protein stabilised (more abundant). To be noted: target protein: 3xFLAG-MCP-GCK-ALFA reporter; HEK293 landing pad (RPLP). Summed up:
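Sequencing of reverse-transcribed, amplified circular RNA barcodes from anti-FLAG and anti-Myc immunoprecipitates provided the readout for an ALFA-nanobody-fused binder library recombined into HEK293 landing-pad cells. Those cells were induced with 2 μg mL^−1 doxycycline, transfected with a plasmid expressing a FLAG-tagged target and a Myc-tagged standard, and lysed after 48 h. Target abundance is the per-binder median log2 ratio of FLAG to Myc barcode read proportions. Only barcodes at a proportion of ≥10^−7 in both replicates and binders with ≥3 barcodes per replicate were kept, with a 10^−6 pseudocount added before the two replicates were pooled.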
For B1, the “median log2 fold change” value was -0.119. Consider B2, for which the “median log2 fold change” value is -0.12. Next, B3: 0.108; B4: -0.699. The same measure for B5: 0.018; for B6: 0.0554; for B7: 0.302. B8: the “median log2 fold change” value came to 0.0697. The same measure for B9: 0.224; for B10: -0.795; for B11: -0.0291. In the case of B12, the “median log2 fold change” value is 0.344. Consider B13, for which the “median log2 fold change” value was determined as 0.318. The same measure for B14: -0.611; for B15: 0.215; for B16: -0.07. B17: the “median log2 fold change” value was -0.669. Turning to B18, the “median log2 fold change” value came to 0.194. The same measure for B19: 0.381; for B20: -0.881; for B21: 0.261. On to B22, for which the “median log2 fold change” value is 0.199.

For B23, the “median log2 fold change” value was -0.492. Next, B24: -0.605. The same measure for B25: 0.243; for B26: 0.19. B27: the “median log2 fold change” value is -0.644.

On to B28, for which the “median log2 fold change” value came out at 0.0333. The same measure for B29: -0.0884.
